# Compound activity deposited in PubChem BioAssay by SRMLSC.
# Compounds with a hit are over-represented: about 6.6% of the library has one in this group of screens.
# PMK inhibit – S. pneumoniae PMK inhibitors, primary screen, biochemical, mevalonate pathway, pilot trial included. AID 539, 2006. phosphomevalonate kinase (Streptococcus pneumoniae D39). purified PMK, PK/LDH-coupled NADH absorbance 340 nm. inhibition, % at 10 µM. 0.49% of 65,000 active;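 active means top-ranked compounds by inhibition in the single 10 µM screen, taking a fixed number of the strongest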;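 further: 0% = full reaction with DMSO carrier and 100% = background rate without enzyme reaction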
# NADH coupling – inhibitors of PK/LDH coupling enzymes, profiling panel, artefact control, biochemical, MLSMR library. coupled PK/LDH NADH assays, four targets. IC50, µM (top dose mostly 10 µM), for the others: at the top dose inhibition. 0.02% of 65,000 active;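 active means single-dose screening hits from any of four coupled enzyme assays that gave an IC50 when retested across doses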;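 further: the DPM-DC format reads NADH fluorescence rather than 340 nm absorbance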
# Fluor 339 460 – intrinsic fluorescence of library compounds, ex339/em460 – biochemical, MLSMR library, data from DPM-DC assay, artefact control, profiling panel | compound autofluorescence, ex339/em460 nm, NADH buffer; stronger effect = higher value; 1 = no-compound wells, NADH background | fluorescence fold increase at 10 µM | 5.5% of 65,000 active | AID 709, 2007;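 active means at 10 µM, mean starting fluorescence two-fold or more over control wells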;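 further: signal is the first read of a kinetic run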
# Spn DPM-DC inh – S. pneumoniae DPM-DC inhibitors, primary screen, biochemical, PK/LDH-coupled NADH fluorescence; purified DPM-DC; calls only at 10 µM; 0.49% of 65,000 active;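 active means the 320 compounds with the highest percent inhibition in the single-dose primary screen, excluding strongly autofluorescent ones, cut at about 32% in these data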;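 further: kinetic rate of NADH fluorescence loss reporting ADP formed by the decarboxylase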
# Spn MK inh – S. pneumoniae MK inhibitors, primary screen, biochemical, PK/LDH-coupled NADH absorbance; mevalonate kinase [Streptococcus pneumoniae D39]; purified MK, PK/LDH-coupled NADH absorbance 340 nm; inhibition, % at 10 µM; 0.48% of 65,000 active; AID 555, 2006;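 active means ranked among the strongest by inhibition in the single 10 µM screen, a fixed top-ranked set picked for dose follow-up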
# An asterisk follows results filed as active; i = inactive; / = no result shown; + = active, no number.
SMILES,PMK inhibit,NADH coupling,Fluor 339 460,Spn DPM-DC inh,Spn MK inh
COc1ccc(NC(=O)c2ccccc2NC(=O)C2CCCO2)cc1 (stereo unspecified),2,1%,1.1,i,2
O=C(c1csc2c1CCCCC2)N1CCN(c2ncccn2)CC1,10,5%,1.2,i,6
CC1(C)Cc2nc(N)c(C(=O)NCCO)cc2CO1,5,4%,2.3*,/,2
COc1ccc(C2(C(F)(F)F)NC(=O)N(C)C(=O)N2C)cc1 (stereo unspecified),12,4%,1.1,i,0
CCOC(=O)c1[nH]c2ccccc2c1NC(=O)c1ccc2c(c1)OCO2,0,1%,1.1,i,3
CCOc1ccccc1C(=O)N1CCN=C1SCc1cccnc1,12,7%,1.1,i,8
Cc1cccc(C)c1OCC(O)CNS(=O)(=O)c1ccccc1C(=O)N1CCCCC1 (stereo unspecified),0,1%,1,i,3
COCCN(CC(=O)NCc1ccccc1)C(=O)CCC(=O)Nc1ccccn1,15,5%,0.98,i,8
COC(=O)CCn1nnc(-c2cccs2)n1,0,1%,1.1,i,3
CC1(C)Cc2c(c(N3CCOCC3)nc3sc(C#N)c(N)c23)CS1,0,2%,2.5*,/,7
COc1ccccc1-c1nc(C#N)c(N2CCc3ccccc3C2)o1,4,6%,3.9*,/,7
O=C(NC1CS(=O)(=O)CC1NCc1ccco1)c1ccccc1 (stereo unspecified),4,5%,1.1,i,10
O=c1c2cc(N3CCOCC3)ccc2[nH]c(=S)n1CC1CCCO1 (stereo unspecified),18,19%,4*,i,13
COC(=O)Nc1ccc(C)c2nsnc12,8,5%,1.1,i,7
Cc1cc(N2CCN(C)CC2)nc2ccc(NC(=O)CCC(=O)NCCC3=CCCCC3)cc12,11,11%,3.8*,i,3
CCOC(=O)c1cc(-c2nnc(-c3ccc(Oc4ccccc4)cc3)o2)c(C)nc1C,2,4%,1.3,i,24
Cc1oc2cc(O)ccc2c(=O)c1Oc1ccccc1Br,5,3%,2.2*,/,0
Cc1cc(NC(=O)C(C)C)ncc1NC(=O)CCc1ccccc1,11,5%,1.1,i,5
CCN(Cc1cc2cc(OC)ccc2[nH]c1=O)C(=O)Cc1ccc(OC)cc1,3,1%,2.4*,i,6
CCc1cc2c(CN3CCN(CC)CC3)cc(=O)oc2cc1O,8,5%,3.8*,/,1
CC(C)OC(=O)CCc1nc2ccccc2[nH]c1=O,6,3%,2*,i,2
COc1ccc(N2CCN(CCNS(=O)(=O)c3cccc4nsnc34)CC2)cc1,33*,10%,1.1,+,30
COCCCNC(=O)c1cc2c(-c3ccc(Cl)cc3)nn(C)c2s1,0,1%,2.2*,/,1
O=C(O)c1c(-c2ccccc2)c2oc3ccccc3c2[nH]c1=O,12,21%,3.6*,+,17
CCc1ccc2[nH]c(=O)c(CN(Cc3ccco3)S(=O)(=O)c3ccc4c(c3)OCCO4)cc2c1,18,11%,1.4,i,8
SMILES,PMK inhibit,NADH coupling,Fluor 339 460,Spn DPM-DC inh,Spn MK inh
O=C(CCC(=O)N(Cc1ccco1)C(C(=O)NC1CCCC1)c1ccncc1)Nc1cccnc1 (stereo unspecified),6,3%,1.1,i,2
CCc1cc2c(=O)c(-c3nc4ccccc4n3C)c(C)oc2c(CN2CCOCC2)c1O,5,5%,2.1*,/,4
O=C1CCCc2c1nc(-c1ccccc1)n2O,0,47%,2.1*,/,93*
COc1cccc(C(=O)Nc2ccc(-c3nc4ccccc4o3)c(O)c2)c1,12,8%,2.1*,/,4
Cc1cc(C)nc(NC(=O)CN2C(=O)c3ccccc3C2=O)n1,0,1%,1.1,i,4
COc1cc(C(=O)Nc2cccc(-c3nc4ccccc4o3)c2C)cc(OC)c1OC,7,5%,1.2,i,5
COC(=O)c1ccc(-c2nc3ccccc3o2)cc1,3,2%,4.6*,/,0
CCOC(=O)C1CCCN(C(=O)c2cc3c(=O)n(C)c4ccccc4c3n2C)C1 (stereo unspecified),14,8%,1.1,i,4
O/N=C(\Cc1cscn1)c1ccc(O)cc1O,9,7%,1.1,i,12
CC(=O)Nc1c(OC(C)=O)ccc2c(C)cc(=O)oc12,11,8%,5.1*,/,4
O=C(CCSc1nc2ccccc2o1)N1CCOCC1,0,1%,1.1,i,2
CCc1cc2c(=O)c(-c3nc4ccccc4n3C)c(C)oc2c(CN2CCN(C)CC2)c1O,5,17%,3.5*,+,6
CC1CCc2sc3ncn4nc(C(=O)NCc5ccco5)nc4c3c2C1 (stereo unspecified),8,12%,2*,i,9
COc1ccc(NC(=O)c2oc3ccccc3c2NC(=O)COc2ccccc2OC)c(OC)c1,7,5%,5*,/,2
Cc1ccc(-c2nc(C#N)c(NCCc3ccccn3)o2)cc1,10,9%,2.6*,i,1
CC(C)(CO)NC(=O)C(c1ccccc1)c1ccccc1,0,36%,1.1,+,11
CCCCn1nc(NC(=O)c2cccs2)c2cc3cc(OC)ccc3nc21,10,7%,3.6*,/,4
CC(C(=O)NCc1ccc2c(c1)OCO2)N1c2cccc3cccc(c23)S1(=O)=O (stereo unspecified),16,8%,1.6,i,2
Cc1c(C)c2cc(Cl)c(O)c(CN3CCCC(C)C3)c2oc1=O (stereo unspecified),6,4%,2.4*,/,2
c1ccc2c(c1)nc(NCC1CCCO1)c1nnnn12 (stereo unspecified),5,3%,2.1*,/,0
c1cnc(Oc2ccc(-c3nnco3)cc2)cn1,5,2%,1.1,i,0
COc1ccc2nc(NCc3ccccc3)[nH]c2c1,10,6%,1.1,i,9
Cc1cccn2c(=O)c3cc(C(=O)N4c5ccccc5CC4C)n(C)c3nc12 (stereo unspecified),13,7%,1.9,i,4
CCCCn1c(=NC(C)=O)c(C#N)cc2c(=O)n3cccc(C)c3nc21,8,8%,3.9*,/,8
C=CCC1(O)C(=O)N2C(=C1C(=O)N1CCOCC1)c1ccccc1CC2(C)C (stereo unspecified),0,1%,1.1,i,3
CCOC(=O)C1CCN(C(=O)C2CCCCC2)CC1,3,2%,1.1,i,4
CCOC(=O)C1CCCN(S(=O)(=O)c2cccc3cccnc23)C1 (stereo unspecified),6,3%,1.1,i,4
CC(/C=N/n1cnnc1)=C\c1ccco1,14,3441µM*,0.92,+,16
CCOC(=O)c1sc(NC(=O)CSc2nnc(-c3ccc(OC)cc3)n2CCOC)nc1C,13,5%,1,i,10
Cc1cccn2c(=O)c3cc(C(=O)N4CCN(C(=O)c5ccco5)CC4)n(C)c3nc12,7,4%,5*,/,0
